# Experimental data published in PubChem BioAssay (NCI).
# This is part of a sample that, as a whole, favours compounds with a hit. Of some 83,000 tested, about 20% had one in any assay.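 48-hour exposure, single concentration, 96-well plates; percent growth endpoint where 0 means no net growth. Active: below 10.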 Unmarked numbers belong to inactive results. Calls of active or inactive are those of the source.
# Experiments:
# Assay in all cases: NCI-60 one-dose screen, 48 h (100 = growth as untreated, 0 = no growth, -100 = all killed)
# Settings in all cases: 10 µM unless noted
# NCI-H23 lung = tested on: NCI-H23 lung
# NCI-H226 lung = tested on: NCI-H226 lung
# NCI-H322M lung = tested on: NCI-H322M lung
# HOP-62 NSCLC = tested on: HOP-62 NSCLC
# NCI-H460 lung = tested on: NCI-H460 lung
# HOP-92 NSCLC = tested on: HOP-92 NSCLC
# NCI-H522 lung = tested on: NCI-H522 lung
# A549/ATCC NSCLC = tested on: A549/ATCC NSCLC
# 786-0 renal = tested on: 786-0 renal
# COLO 205 colon = tested on: COLO 205 colon
SMILES,growth (NCI-H23 lung),growth (NCI-H226 lung),growth (NCI-H322M lung),growth (HOP-62 NSCLC),growth (NCI-H460 lung),growth (HOP-92 NSCLC),growth (NCI-H522 lung),growth (A549/ATCC NSCLC),growth (786-0 renal),growth (COLO 205 colon)
CC1=C(NCCN2CCCC2)C(=O)c2c(OCc3ccc(C(F)(F)F)cc3)cccc2C1=O,90.2%,91.3%,91%,86.9%,68.9%,32.5%,100%,85%,67%,82.4%
O=c1cc(-c2ccccc2)[nH]c2ccccc12,39.1%,70.2%,55.4%,49%,13.2%,38.5%,-46.9% (active),19.1%,32.3%,5.72% (active)
COc1ccc(-c2cc(/C=C3\C(=O)Nc4ccc(Cl)cc43)[nH]n2)cc1,63.1%,75.7%,77.3%,55.5%,37%,80.7%,9.37% (active),35.7%,82.3%,37%
CCN(CC)CC(C)Nc1ccc([N+](=O)[O-])c2sc3ccccc3c(=O)c12 (stereo not given),33.5%,24%,26.6%,46.2%,9.64% (active),7.52% (active),0.683% (active),14.2%,16.3%,10.8%
Cl/C(=N\Nc1ccccc1)c1ccccc1,91.4%,91%,75.4%,96%,106%,97.9%,72.8%,85.4%,102%,98.4%
Cc1cc(Nc2nc(N3CCOCC3)nc3ccccc23)n[nH]1,80.5%,57.7%,65.8%,78%,68.9%,60.7%,40.2%,53.3%,49.9%,65.4%
O=C1c2cccnc2C(=O)c2c1c(C(=O)OCCN1CCCCC1)c1ccccn21,-53.2% (active),-15.3% (active),-81.7% (active),-34.5% (active),-16.7% (active),12.5%,-64.5% (active),-46.6% (active),-45.9% (active),-70.3% (active)
Nc1cc2nc3ccccc3sc-2cc1=O,50%,84.4%,93.8%,63.9%,75%,101%,66%,27.3%,97.7%,104%
c1ccc2sc(SCCCn3ccnc3)nc2c1,81.4%,74.8%,98.7%,99.7%,97.8%,78.9%,50.4%,74.9%,104%,98.2%
COc1ccc(-c2c3c(nc4n[nH]c(-c5ccc(Cl)cc5)c24)-c2ccccc2C(=O)C3=O)cc1,-53% (active),42.3%,84%,29.1%,-12.9% (active),9.32% (active),-59.7% (active),35.9%,7.58% (active),70.6%
CSc1ccc(N=C=C(c2ccccc2)c2ccccc2)cc1,99%,95.7%,107%,96.1%,102%,85.4%,71.8%,78.4%,95.6%,107%
O=C(NCc1cccc(C(F)(F)F)c1)[C@H](CCC(=O)N1CCN(C2CCCCC2)CC1)N1C(=O)[C@@H](N2C(=O)OC[C@@H]2c2ccccc2)[C@H]1/C(Cl)=C/c1ccccc1,68.4%,73.2%,36.4%,55.6%,47.8%,32.6%,33.7%,37.7%,49.9%,40.7%
O=C1c2cccnc2C(=O)c2c1c(C(=O)OCCN1CCOCC1)c1ccccn21,-38.4% (active),-28.4% (active),-55.4% (active),-34% (active),-31.2% (active),8.96% (active),-30.2% (active),-48.7% (active),2.64% (active),-53.5% (active)
COc1cc(-c2c3sc(=O)[nH]c3nc3c2c(=O)[nH]n3C(C)C)cc2c1OCO2,108%,96.3%,99.9%,107%,101%,114%,96.8%,94.8%,106%,119%
Cc1ccc2c(c1)C(=O)c1c-2c(OCCCN(C)C)nc2ccccc12,7.88% (active),32.8%,19.6%,19.9%,-8.22% (active),-10.7% (active),-11% (active),-43.9% (active),44.7%,-30.6% (active)
Cc1ccn2c(-c3csc(Nc4cccc(O)c4)n3)c(C)nc2c1,25.5%,35.7%,58.4%,2.98% (active),13.7%,52.2%,-17.4% (active),38.9%,40.1%,-87.1% (active)
COC(=O)[C@H](C(C)C)n1c(=O)c2cc(OC)c(OC)cc2c2cnc3[nH]ccc3c21,62.1%,46.4%,48.5%,45.8%,41.2%,13.7%,62.8%,40.7%,52.9%,57.5%
CNCc1cccc2c1OCCOCCOCCN(C)S(=O)(=O)c1ccc(cc1)-c1cnc(N)c(n1)C(=O)N2,52.6%,45.6%,25.5%,79.8%,10.5%,127%,9.56% (active),60.5%,9.16% (active),29.8%
COc1ccccc1N1CCN(CCn2c(=O)c3c(c4ccccc4n3C)n(C)c2=O)CC1,103%,82.9%,101%,107%,96.7%,92.1%,45.2%,71.5%,111%,100%
COc1ccc2nc3cc(Cl)ccc3c(N3CCN(c4nccc(Nc5ccc(Cl)cc5)n4)CC3)c2c1,86.4%,99.8%,97.5%,88.1%,67%,34.8%,51.8%,76.4%,42.2%,95.7%
NS(=O)(=O)c1ccc(-n2ncc3c(=O)[nH]c(CN4CCN(c5cc6c(cc5F)c(=O)c(C(=O)O)cn6C5CC5)CC4)nc32)cc1,87.9%,100%,102%,113%,101%,88.4%,91.8%,104%,96.1%,114%
O=C1/C(=C/c2ccc(F)cc2)CN(C(=O)CCN2CCC(=NO)CC2)C/C1=C\c1ccc(F)cc1,-26.5% (active),72.8%,-11.8% (active),-37.7% (active),-26.9% (active),-5.42% (active),-72.6% (active),28.4%,-44.7% (active),-81.9% (active)
Nc1nc2c(c3ncccc13)C(c1ccc(Cl)c(Cl)c1)Cc1ncccc1-2 (stereo not given),32.7%,70.8%,40.9%,28%,12.5%,59%,-6.27% (active),22.7%,29.9%,1.52% (active)
O=c1c2cccc3c(Nc4c(F)cccc4F)ccc(c32)c2nc3ccccc3n12,85.8%,75.1%,86.8%,85.6%,72.7%,64.2%,83%,82.4%,100%,84.9%
O=C1Nc2ccccc2/C1=C/C(=N/c1nnc(-c2ccccc2)s1)c1ccccc1,45.7%,86.5%,95.7%,57%,88.2%,45.4%,-59.3% (active),80.2%,-19.3% (active),2.53% (active)
COc1ccc(CN(c2ccc(C)cc2)C2OC(=O)c3ccccc32)cc1OC (stereo not given),106%,91.1%,99.6%,106%,101%,91.3%,97.2%,88.3%,98.5%,138%
CNC(=S)N/N=C/CSC/C=N/NC(=S)NC,85.2%,104%,106%,90.5%,70.5%,101%,18.7%,62.8%,96.1%,39.1%
